This is part of a sample that, as a whole, favours compounds with a hit. Of some 83,000 tested, about 20% had one in any assay.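 Interpretation: 100, growth as untreated; towards 0, rising growth inhibition; 0, no net growth; 0 to -100, cell death. Compounds scoring below 10 were considered active.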 A number with no mark means an inactive call. Calls of active or inactive are those of the source.

Consider nine compounds from PubChem BioAssay (NCI).

Test in all cases: NCI-60 one-dose screen, 48 h (100 = growth as untreated, 0 = no growth, -100 = all killed)
For experiment [1], the system named is RPMI-8226 leukemia. Particulars: 10 µM unless noted.
Experiment [2] concerns OVCAR-8 ovarian. Particulars: 10 µM unless noted.
Experiment [3] deals with OVCAR-5 ovarian. The conditions noted are these: 10 µM unless noted.
Experiment [4] concerns SK-OV-3 ovarian. Particulars: 10 µM unless noted.
In experiment [5] the test system is IGROV1 ovarian. The conditions noted are these: 10 µM unless noted.
The subject of experiment [6] is OVCAR-3 ovarian. The conditions noted are these: 10 µM unless noted.
Experiment [7] relates to HS 578T breast. Particulars: 10 µM.
Experiment [8] relates to NCI/ADR-RES ovarian. The conditions noted are these: 10 µM unless noted.
For experiment [9], the system named is T-47D breast. Particulars: 10 µM unless noted.
The test system of experiment [10] is MDA-MB-435 melanoma. The conditions noted are these: 10 µM unless noted.
In experiment [11] the test system is SW-620 colon. The conditions noted are these: 10 µM unless noted.
Experiment [12] deals with MCF7 breast. Particulars: 10 µM unless noted.
The test system of experiment [13] is HCT-116 colon. Particulars: 10 µM unless noted.
The test system of experiment [14] is HCC-2998 colon. Particulars: 10 µM unless noted.
Experiment [15] concerns KM12 colon. Particulars: 10 µM unless noted.
Experiment [16] concerns OVCAR-4 ovarian. The conditions noted are these: 10 µM unless noted.
For experiment [17], the system named is BT-549 breast. Particulars: 10 µM unless noted.

In the case of `N#Cc1ccc(NC(=O)Nc2nc3ccc(OC(F)(F)F)cc3s2)cc1`, the growth was -9.16% (active) in experiment [1]; 8.91% (active) in [2]; 16% in experiment [3]; 0.444% (active) in experiment [4]; 13.2% in [5]; 28.9% in [6]. The growth is -0.817% (active) in experiment [7]; -13.8% (active) in experiment [8]; -10.3% (active) in experiment [9]; -25.6% (active) in experiment [10]; 13.6% in experiment [11]; 6.26% (active) in [12]. Further, the values for the growth in [13], in experiment [14] and in [15] were -3.77% (active), -5.67% (active) and 10.5%, respectively.

In the case of `C#CC[C@@H]1C[C@]2(C)[C@H]3CC[C@@H]4[C@H]5C(C(=C)C)CC[C@]5(C(=O)NCCCCCCCCN)CC[C@@]4(C)[C@]3(C)CC[C@H]2C(C)(C)[C@H]1OC(C)=O` (some centres not stated), the growth was 0.0796% (active) in experiment [1]; 91.3% in [2]; 108% in experiment [3]; 45.9% in [16]; 124% in experiment [4]; 85.7% in experiment [5]. Moreover, the growth in [6] was 55.4%; in experiment [7] it was 109%; in experiment [8] it was 93.8%; in experiment [17], 97.5%; in experiment [10] it was 76.5%; in experiment [11], -2.59% (active). In addition, the growth in experiment [12] was -18.9% (active); in [13] it was -88.5% (active); in experiment [14], 91.1%; in experiment [15], 61.9%.

With `COc1ccc(/C=c2\c(=O)n(-c3ccccc3)c3nn4c(n23)=NNC42CCCCC2)cc1`, the growth in experiment [1] was 107%; in experiment [2] it was 95.1%; in experiment [3], 113%; in [16] it was 106%; in experiment [4], 95.5%; in experiment [5], 88.5%. Further, the growth in experiment [6] is 95.9%; in experiment [7], 104%; in experiment [8], 99.4%; in experiment [17], 97.3%; in experiment [10], 110%; in [11], 103%. Moreover, the growth in [12] is 96.6%; in experiment [13], 95.8%; in experiment [14], 107%; in experiment [15], 102%.

Take `Cc1ccc(Nc2nc(NCCO)c3ccccc3n2)cc1C`: the growth in [1] is 19.7%; in experiment [2] it was 9.74% (active); in experiment [3], 25.6%; in experiment [16], 50.6%; in experiment [4], -0.684% (active); in [5] it was 20.2%. Moreover, the growth is -9.61% (active) in [6]; 36.1% in experiment [7]; 55.9% in [9]; 37.7% in experiment [17]; -35.8% (active) in experiment [10]; 13.5% in experiment [11]. Besides, the growth is 24.4% in experiment [12] and 16.5% in experiment [13].

As for `O=c1c2sc3ncc(Cl)cc3c2nnn1-c1cccc(Cl)c1`, the growth is 82.4% in experiment [1]; 79.8% in experiment [2]; 86.2% in experiment [3]; -7.2% (active) in experiment [16]; 40.7% in experiment [4]; 63% in [5]. The growth in experiment [6] is 24.7%; in [9], 74.7%; in experiment [17], 85.4%; in experiment [10], 66.9%; in experiment [11] it was 80.5%; in [12], 82.5%. The growth is 31.3% in [13], 125% in experiment [14] and 87.4% in [15].

For `COc1cc2c(cc1I)-c1c(cc(OC)c(OC)c1OC)CC[C@@H]2NC(C)=O`, the growth in experiment [1] was 35.5%; in [2], 24.6%; in experiment [3], 36%; in experiment [16], 40.8%; in experiment [4] it was 10.3%; in [5] it was 9.96% (active). The growth was 17.3% in experiment [6]; -21.4% (active) in experiment [7]; -19.2% (active) in [8]; 55.3% in experiment [9]; 47.7% in experiment [17]; -8.3% (active) in [10]. Besides, the growth was 10.3% in experiment [11], 11.3% in experiment [12], 0.415% (active) in experiment [14] and 7.62% (active) in experiment [15].

As for `Cc1[nH]n(C(=O)c2ccncc2)c(=O)c1N=Nc1ccc(O)c(C(=O)O)c1`, the growth in experiment [1] was 51.5%; in experiment [2] it was 115%; in [3], 123%; in [16], 109%; in [4], 108%; in [5], 94.7%. In addition, the growth is 105% in [6]; 96.2% in experiment [7]; 132% in [9]; 126% in experiment [10]; 105% in [11]; 117% in [14]. The growth in experiment [15] was 104%.

As for `Cc1ccc(-c2cnc3sc4ccc(Cl)cc4n23)cc1`, the growth in experiment [1] was 98.6%; in [2] it was 103%; in experiment [3], 106%; in experiment [16] it was 86.9%; in [4] it was 75.7%; in [5] it was 81%. Besides, the growth in experiment [6] was 101%; in experiment [7], 110%; in experiment [8], 94.6%; in [17], 100%; in experiment [10], 105%; in experiment [11], 89.7%. For the same compound, the growth in experiment [12] is 81.5%; in experiment [13] it was 89%; in experiment [14], 105%; in experiment [15] it was 96.5%.

For the compound `COc1ccc(C(=O)C(CN(C)C)c2ccccc2)cc1` (configuration not stated), the growth in experiment [1] is 9.15% (active); in experiment [2] it was 17%; in [3], 44.3%; in experiment [16], 33.4%; in experiment [4], 110%; in experiment [5] it was 1.31% (active). In addition, the growth is 0.0357% (active) in [6]; -13.8% (active) in experiment [7]; 9.35% (active) in experiment [8]; 9.93% (active) in experiment [9]; 12.9% in experiment [17]; 25.4% in experiment [10]. The growth in [12] is -1.32% (active); in experiment [13] it was -99.1% (active); in [14] it was 93.9%; in experiment [15], 6.49% (active).
